TDP1 cell CPT = DT40-hTDP1 cell growth loss with CPT; chicken DT40 Tdp1-/-;hTDP1 cells + 20 nM CPT, ATP luminescence, 48 h; Potency, µM (highest dose often 46.2 µM), for inactives: at the highest dose activity change, negative = growth inhibition, usual class: inhibitors; 420,000 compounds, 12% hits; further: potency means the concentration at half of the fitted maximal effect; on the % scale 0 is the no-effect control and ±100 the full control effect; nearly all actives have a fitted effect of over 55% in size
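Chicken DT40 Tdp1-/- cells complemented with human TDP1, 400 cells/well, exposed to compounds plus 20 nM camptothecin for at least 48 h at 37 C; viability read as ATP content by CellTiter-Glo luminescence.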
SW480 rereplic = DNA re-replication induction in SW480 cells; SW480 DNA re-replication, Hoechst DNA content imaging, 48 h; Potency, µM (titrated, usually from 46.1 µM), without a hit: at the highest dose re-replication activation, most hits filed as activators; 340,000 compounds, 1.8% hits; AID 624297; further: potency means the concentration at half of the fitted maximal effect; % of control where 0% means no effect; nearly all actives have a fitted effect of over 55% in size
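First, 250 cells per well were seeded. Next, compound or vehicle (23 nL) was pinned in, plates sat 48 hr at 37 C. Finally Hoechst was added for 40 min before fluorescence scanning.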
Chronic BCR inh = chronic active BCR signaling inhibition | Potency, µM (series often up to 46.1 µM), inactives show at the highest dose activity change, negative = inhibition, usual class: inhibitors | 340,000 compounds, 0.05% hits | ABC-DLBCL IkBa-CBG/CBR reporter, luminescence ratio, 4 h; active means well fitted inhibition curve with a large enough effect in the signal ratio, with a control signal flat, not every such curve was filed as active; inconclusive means small, poorly fitted or top-dose-only effect, or effect the other way, or a change in a side signal; the % refers to the signal ratio;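 further: potency means the concentration at half of the fitted maximal effect; plate controls were basal doxycycline-induced cells for no effect and cells given 10 µM MG132 for full effect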
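TMD8 human ABC-DLBCL cells with doxycycline-inducible IκBα–green luciferase fusion and unfused red luciferase, in 0.5% FBS medium; compounds up to 46 uM, 4 h at 37C. Green/red luminescence ratio, filter-overlap corrected, fitted to concentration-response curves.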
IL-1B inflam inh = blocks inflammasome-driven IL-1 beta release | THP-1 LPS/ATP IL-1B secretion, AlphaLISA, 16 h; active compounds read low | activity change, % at 57.5 µM | 360,000 compounds, 4.7% hits; in the data active means activity change below about -50%; inconclusive means mostly about -30% to -49%; further: on the % scale 0 is the no-effect control and ±100 the full control effect
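THP-1 cells pretreated 1 hr with compounds (up to 57.5 uM final), then stimulated with LPS (250 ng/mL final) plus ATP (1.25 mM final); secreted IL-1B measured by AlphaLISA after 16 hr, decreased signal indicating inhibition.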
DT40 TDP1 no CPT = qHTS for Inhibitors of human tyrosyl-DNA phosphodiesterase 1 (TDP1): qHTS in cells in absence of CPT; DT40 Tdp1-/- hTDP1 cells, no CPT, ATP luminescence, 48 h; Potency, µM (titrated, usually from 46.2 µM), inactives show at the highest dose activity change, negative = growth inhibition, hits mostly inhibitors; 420,000 compounds, 15% hits; further: potency means the concentration at half of the fitted maximal effect; on the % scale 0 is the no-effect control and ±100 the full control effect; nearly all actives have a fitted effect of over 55% in size
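Luminescent ATP content (CellTiter-Glo) served as the growth readout. Knockout chicken DT40 cells expressing human TDP1 were exposed to compounds without camptothecin for a minimum 48 hr at 37 °C.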
MCF10A rereplic = inducers of DNA re-replication in MCF 10A breast cells. 350,000 compounds, 2.9% hits. AID 624296. MCF 10A DNA re-replication, Hoechst nuclear intensity, 48 h. Potency, µM (series often up to 46.1 µM), for the others: at the top dose activity, positive = re-replication, hits mostly activators; further: potency means the concentration at half of the fitted maximal effect; % of control where 0% means no effect; nearly all actives have a fitted effect of over 50% in size
An asterisk follows results filed as active; ? = inconclusive; . = no result given; ! = not active in a repeat; [ ] = dose if it differs, or a comment. A selection: hits, their analogues and other compounds. The true share with any hit is near 19%. Unless noted, the call rests on the fitted dose curve; in most records, active means well fitted curve in the direction sought with a large enough effect; inconclusive means small, poorly fitted or top-dose-only effect, or another doubt; inactive means no such curve, though single readings can be large; an effect the other way counts as inactive or inconclusive.

SMILES	TDP1 cell CPT	SW480 rereplic	Chronic BCR inh	IL-1B inflam inh	DT40 TDP1 no CPT	MCF10A rereplic
CCn1cc(/C=C/C(=O)Nc2c(C)nn(Cc3ccccc3)c2C)cn1	?	-4.7%	-1.3%	7.8	9.2µM*	6.0%
N#C/C(=C\C=C\c1ccccc1)C(=O)NCc1ccco1	-8.4%	?	-23.3%	-81.2*	?	?
Cc1cc(NC2CCCCC2)nc(N2CCOCC2)n1	-15.8%	6.2%	-3.1%	-20.1	-9.2%	21.2%
CCOc1cc(S(=O)(=O)NCc2cccs2)ccc1Cl	?	-1.0%	-6.0%	-7.9	?	-8.8%
COc1ccc(NC(=O)NC23CC4(C)CC(C)(CC(C)(C4)C2)C3)cc1OC	?	-7.4%	0.0%	0.0	?	9.9%
COc1ccc(CN2CCN(C(=O)c3cc(-c4cccnc4)nc4ccc(Cl)cc34)CC2)c(OC)c1OC	?	-1.9%	-1.0%	6.6	20.6µM*	9.5%
COc1ccc2[nH]c(CN3CCN(CC(C)C)C(CCO)C3)c(C)c2c1 (centres undefined)	-16.6%	-4.6%	?	-96.1*	23.1µM*	16.6%
CN(/N=C/C=C/c1ccccc1)C1=NS(=O)(=O)c2ccccc21	-29.6%	9.6%	-2.8%	-3.0	-6.7%	5.9%
C=CCn1c(NCc2ccc(N(C)C)cc2)nc2ccccc21	-22.8%	10.2%	-15.6%	-2.9	2.1%	3.9%
COc1ccc(-n2ncc3c(NCCC4=CCCCC4)ncnc32)cc1	16.4µM*	.	?	.	?	.
COc1ccccc1Cn1cc(C(=O)c2ccc(Cl)cc2)c(=O)c2ccccc21	23.1µM*	.	.	.	14.6µM*	.
COc1ccc(CC(=O)NCc2cccc(Cl)c2)cc1S(=O)(=O)N1CCOCC1	-17.6%	.	.	15.2	?	.
Cc1cc(N2CCOCC2)nc(SCC(=O)c2ccc(Cl)cc2)n1	16.4µM*	3.2%	-1.3%	-16.0	?	-2.1%
Cc1ccc(-c2nc(NCc3cccnc3)c3ccccc3n2)cc1	26.7%	0.7%	2.8%	-76.2*	-1.0%	?
Brc1cccc(-c2nc3ccc(Br)cn3c2Cc2ccccc2)c1	?	.	.	58.3	?	.
CCCCC1=CC2=CC(=O)C(C)(OC(=O)CC)C(=O)C2=CN1Cc1ccccc1 (centres undefined)	13µM*	-18.1%[9.22 µM]	4.5%	46.9	18.4µM*	?
O=C1CCCN2N=C(SCC(=O)Nc3ccc(F)cc3F)SC2=N1	?	-12.5%	6.7%	25.2	?	3.7%
OCC1(CCOc2ccccc2)CCN(Cc2nc3ccc(F)cc3[nH]2)CC1	?	-4.0%	-14.0%	1.6	?	-0.7%
O=C(NC(c1ccccc1)c1cnccn1)C1CCN(CCOc2ccc(Cl)cc2Cl)CC1 (centres undefined)	16.4µM*	.	.	?	18.4µM*	.
COc1cnc(-c2ccccc2)nc1Sc1ccccc1	0.2%	18.9%	1.5%	58.2	?	-3.2%
CSc1nc2ccccc2cc1/C=C(\C#N)c1cccc(C)c1	?	?	-1.2%	-1.5	?	10.3µM*
Cc1cc(C)cc(NC(=O)c2sc3nc(-c4ccccc4)cn3c2C)c1	14.6µM*	.	.	.	11.6µM*	.
Cc1ccc(OCCCn2c(C3CC(=O)N(c4cccc(Cl)c4)C3)nc3ccccc32)c(C)c1 (centres undefined)	-99.7%	.	.	.	9.2µM*	.
CC1CC(C)CN(C(=O)Nc2ccccc2F)C1 (centres undefined)	4.4%	-4.3%	-10.0%	-9.2	-1.9%	0.5%
